According to the supplement of paper PMC12645437, “Orthogonal IMiD-Degron Pairs Induce Selective Protein Degradation in Cells” (ACS Chemical Biology, 2025):
Over roughly 8,300 sequences, “log2 fold change of degron read counts, EGFP-low vs EGFP+ sorted cells (limma voom), compound-induced degradation” has its median near -1.1; the highest 2% begin near 3.2. Many of the other results were omitted from the sample, so the highest values are more common in it than they were.

T1: CRBN, Q96SW2
T1 chain: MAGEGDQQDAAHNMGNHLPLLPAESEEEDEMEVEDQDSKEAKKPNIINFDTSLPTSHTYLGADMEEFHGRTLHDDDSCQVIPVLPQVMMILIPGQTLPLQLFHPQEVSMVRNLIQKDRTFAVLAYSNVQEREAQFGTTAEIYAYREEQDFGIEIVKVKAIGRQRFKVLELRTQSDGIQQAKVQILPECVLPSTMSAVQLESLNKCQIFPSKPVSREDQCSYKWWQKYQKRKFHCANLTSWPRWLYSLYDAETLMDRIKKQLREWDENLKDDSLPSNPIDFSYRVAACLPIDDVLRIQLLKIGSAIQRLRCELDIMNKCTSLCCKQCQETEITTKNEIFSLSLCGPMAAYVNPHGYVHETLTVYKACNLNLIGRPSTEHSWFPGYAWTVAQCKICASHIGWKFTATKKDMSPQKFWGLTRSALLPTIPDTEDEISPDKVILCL


Biological target: T1, CRBN, Q96SW2
Assay: log2 fold change of degron read counts, EGFP-low vs EGFP+ sorted cells (limma voom), compound-induced degradation; higher = more compound-induced degradation of the degron-EGFP fusion; degrons are variants of IKZF1/3 zinc finger 2; compound dose not given here
Settings: Jurkat, 18 h
[1] = compound: compound 19 (5-tert-butyl-thalidomide)
[2] = compound: compound 22 (5-morpholino-thalidomide)
[3] = compound: compound 33 (diphenyl IMiD analogue)
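Note: pooled lentiviral library of zinc finger degron-EGFP fusions in mCherry-positive Jurkat cells, FACS-sorted after compound exposure, with degron abundance counted by next-generation sequencing.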

Sequence	log2 fold change of degron read counts [1]	log2 fold change of degron read counts [2]	log2 fold change of degron read counts [3]	log2 fold change of degron read counts (compound: thalidomide)
FHCNQCGHDFTQKGNLLRHIKL [46F_47H_49N_50Q_52G_53H_54D_55F_67L_, Q9UKT9]	-2.36	-2.92	-3.64	-3.18
FRCPICGRKFTQKGNLLRHIKL [46F_47R_49P_50I_52G_53R_54K_55F_67L_, Q9UKT9]	-1.49	-0.504	0.233	0.803
FICNQCGRHFTQKGNLLRHIKL [46F_47I_49N_50Q_52G_53R_54H_55F_67L_, Q9UKT9]	-2.53	-2.91	-2.85	-2.39
FRCDQCGAQFTQKGNLLRHIKL [46F_47R_49D_50Q_52G_53A_54Q_55F_67L_, Q9UKT9]	-2.54	-2.73	-1.77	-2.38
FMCEQCGASFTQKGNLLRHIKL [46F_47M_49E_50Q_52G_53A_54S_55F_67L_, Q9UKT9]	-1.6	-1.45	1.54	-0.529
FWCNQCGRCFTQKGNLLRHIKL [46F_47W_49N_50Q_52G_53R_54C_55F_67L_, Q9UKT9]	-1.48	-2.02	-1.83	-1.5
LGCEICGFICTQKGNLLRHIKL [46L_47G_49E_50I_52G_53F_54I_55C_67L_, Q9UKT9]	0.761	-0.0429	-0.436	-0.337
FVCEICGARFTQKGNLLRHIKL [46F_47V_49E_50I_52G_53A_54R_55F_67L_, Q9UKT9]	1.67	2.43	1.02	3.07
FMCEICGARFTQKGNLLRHIKL [46F_47M_49E_50I_52G_53A_54R_55F_67L_, Q9UKT9]	-0.0205	-0.359	1.34	1.5
FLCEICGARFTQKGNLLRHIKL [46F_47L_49E_50I_52G_53A_54R_55F_67L_, Q9UKT9]	0.574	-1.16	-0.0449	2.33
FQCEICGARFTQKGNLLRHIKL [46F_47Q_49E_50I_52G_53A_54R_55F_67L_, Q9UKT9]	0.106	2.1	1.34	3.7
FQCEICGAWFTQKGNLLRHIKL [46F_47Q_49E_50I_52G_53A_54W_55F_67L_, Q9UKT9]	-1.84	-0.947	0.615	2.26
FICEICGARFTQKGNLLRHIKL [46F_47I_49E_50I_52G_53A_54R_55F_67L_, Q9UKT9]	0.817	2.66	1.57	3.04
FYCEICGARFTQKGNLLRHIKL [46F_47Y_49E_50I_52G_53A_54R_55F_67L_, Q9UKT9]	3.7	3.37	2.11	1.8
FDCEICGARFTQKGNLLRHIKL [46F_47D_49E_50I_52G_53A_54R_55F_67L_, Q9UKT9]	3.3	1.74	0.651	2.27
FHCEICGARFTQKGNLLRHIKL [46F_47H_49E_50I_52G_53A_54R_55F_67L_, Q9UKT9]	2.72	2.42	0.44	0.706
FRCEICGARFTQKGNLLRHIKL [46F_47R_49E_50I_52G_53A_54R_55F_67L_, Q9UKT9]	-0.586	-0.873	-0.311	0.853
FACEICGARFTQKGNLLRHIKL [46F_47A_49E_50I_52G_53A_54R_55F_67L_, Q9UKT9]	3.84	2.89	-0.685	1.16

Sequence	log2 fold change of degron read counts [1]	log2 fold change of degron read counts [2]	log2 fold change of degron read counts [3]	log2 fold change of degron read counts (compound: thalidomide)
FGCSVCGHIFTQKGNLLRHIKL [46F_47G_49S_50V_52G_53H_54I_55F_67L_, Q9UKT9]	-1.23	-2.7	-2.06	-1.9
LHCPICGFDCTQKGNLLRHIKL [46L_47H_49P_50I_52G_53F_54D_55C_67L_, Q9UKT9]	-1.62	-1.37	0.393	-0.313
FICNQCGREFTQKGNLLRHIKL [46F_47I_49N_50Q_52G_53R_54E_55F_67L_, Q9UKT9]	-2.93	-3.08	-3.08	-3.43
FQCEQCGACFTQKGNLLRHIKL [46F_47Q_49E_50Q_52G_53A_54C_55F_67L_, Q9UKT9]	-1.81	0.107	0.542	3.02
FCCPICGANFTQKGNLLRHIKL [46F_47C_49P_50I_52G_53A_54N_55F_67L_, Q9UKT9]	2.07	2.16	2.33	2.22
FMCEICGRGFTQKGNLLRHIKL [46F_47M_49E_50I_52G_53R_54G_55F_67L_, Q9UKT9]	-1.28	-1.8	-0.771	-1.76
LSCPICGFICTQKGNLLRHIKL [46L_47S_49P_50I_52G_53F_54I_55C_67L_, Q9UKT9]	1.06	1.05	1.47	0.848
LMCPICGFRCTQKGNLLRHIKL [46L_47M_49P_50I_52G_53F_54R_55C_67L_, Q9UKT9]	0.588	1.13	2.13	2
LQCPICGFRCTQKGNLLRHIKL [46L_47Q_49P_50I_52G_53F_54R_55C_67L_, Q9UKT9]	0.322	1.54	0.782	3.35
LECPICGFRCTQKGNLLRHIKL [46L_47E_49P_50I_52G_53F_54R_55C_67L_, Q9UKT9]	1.29	0.491	2.73	3.62
LDCPICGFRCTQKGNLLRHIKL [46L_47D_49P_50I_52G_53F_54R_55C_67L_, Q9UKT9]	2	0.931	1.11	2.55
LYCPICGFRCTQKGNLLRHIKL [46L_47Y_49P_50I_52G_53F_54R_55C_67L_, Q9UKT9]	3.08	3.4	1.5	1.15
LLCPICGFRCTQKGNLLRHIKL [46L_47L_49P_50I_52G_53F_54R_55C_67L_, Q9UKT9]	0.662	-0.346	0.856	2.44
LQCPICGFICTQKGNLLRHIKL [46L_47Q_49P_50I_52G_53F_54I_55C_67L_, Q9UKT9]	-0.0184	2.22	2.06	3.45
LVCPICGFRCTQKGNLLRHIKL [46L_47V_49P_50I_52G_53F_54R_55C_67L_, Q9UKT9]	1.86	3.01	1.42	3.2
LTCPICGFICTQKGNLLRHIKL [46L_47T_49P_50I_52G_53F_54I_55C_67L_, Q9UKT9]	-0.0311	0.718	1.67	1.78
LRCPICGFRCTQKGNLLRHIKL [46L_47R_49P_50I_52G_53F_54R_55C_67L_, Q9UKT9]	-0.000253	-0.254	0.655	1.06
LTCPICGFRCTQKGNLLRHIKL [46L_47T_49P_50I_52G_53F_54R_55C_67L_, Q9UKT9]	1.45	2.61	1.91	2.92
